This note sets out measurements from PubChem BioAssay (NCATS).

Assay [1] is described as follows: Viability qHTS for spleen associated tyrosine kinase inhibitor (SYKi) drug resistant MV4-11 cells (AID 1963824). Note: nearly all actives have a fitted effect of over 35% in size. To be noted: SYKi-resistant MV4-11 viability, CellTiter-Glo, 72 h; series mostly up to 45 µM. Put shortly:
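SYK-inhibitor-resistant MV4-11 AML cells were seeded at 500 per well onto compound and cultured 72 hours (37 °C, 5% CO2). CellTiter-Glo was then added, and after 10 min at room temperature, luminescence gave viability.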

The nature of assay [2]: Cellular viability qHTS for adrenocortical cancer (ACC) cell line NCI-H295R (AID 1963990). Note: nearly all actives have a fitted effect of over 60% in size. To be noted: CellTiter-Glo ATP luminescence, 48 h; series mostly up to 46.1 µM. The essentials:
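Compound titrations (up to 46 uM final) are applied to NCI-H295R cultures for 48 h at 37C. Viable cell number is estimated by CellTiter-Glo signal, normalised to DMSO and doxorubicin controls.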
(In general: Quantitative high-throughput screening tests each substance at several concentrations.)

Each structure is given as a SMILES string. Inconclusive results are not listed. The source made the active and inactive calls. Calls come from the whole dose curve; as a rule, active = well fitted curve in the direction sought with a large enough effect; inconclusive = small, poorly fitted or top-dose-only effect, or another doubt; inactive = no such curve, though single readings can be large; an effect the other way counts as inactive or inconclusive.
Potency is the fitted concentration of half-maximal effect.

For the compound `CN(C)CCOC1=Cc2ccccc2Sc2ccc(Cl)cc21`, the figures for the Potency in assay [1] and in assay [2] were 15 µM (active) and 20.6 µM (active), respectively.
In the same order, the values of `CC(=O)Oc1ccc2c(c1)CC[C@@H]1[C@@H]2CC[C@]2(C)[C@@H](O)CC[C@@H]12` are 15 µM (active) and 18.4 µM (active).
On to `CC(=O)O[C@@]12CO[C@@H]1C[C@H](O)[C@@]1(C)C(=O)[C@H](O)C3=C(C)[C@@H](OC(=O)[C@H](O)[C@@H](NC(=O)OC(C)(C)C)c4ccccc4)C[C@@](O)([C@@H](OC(=O)c4ccccc4)[C@H]21)C3(C)C`, for which the Potency in assay [1] was 0.0024 µM (active); in assay [2], 0.0411 µM (active).
Turning to `CC/C(=C(/c1ccc(/C=C/C(=O)O)cc1)c1ccc2[nH]ncc2c1)c1ccc(F)cc1Cl`, the Potency in assay [1] is 16.6 µM (active); in assay [2], 15.8 µM (active).
In the case of `C[n+]1cc2c3c(ccc2c2ccc4cc5c(cc4c21)OCO5)OCO3`, the Potency in assay [1] is 1.3 µM (active); in assay [2], 1.42 µM (active).
As for `Fc1ccc2[nH]ccc2c1-c1nc(N2CCOCC2)c2sc(CN3CCN(CC4CC4)CC3)cc2n1`, the values for the Potency in assay [1] and in assay [2] were 5.9 µM (active) and 31.6 µM (active), respectively.
In the case of `CCN(CC)CCNc1ccc(CO)c2sc3ccccc3c(=O)c12`, the Potency in assay [1] is 3.76 µM (active); in assay [2] it was 1.03 µM (active).
